This note sets out measurements from PubChem BioAssay AID686971 (National Center for Advancing Translational Sciences (NCATS), 2013).

The whole screen tested about 360,000 compounds, of which about 7,500 (2.1%) were called active. Roughly 8% stayed inconclusive and do not appear here. Many of the other results were omitted from the sample, so actives are more common in it than they were. Unmarked numbers belong to inactive results. The call rests on the fitted dose curve; in most records, active means well fitted cell-killing curve with a large enough effect; inconclusive means small, poorly fitted or top-dose-only effect, or effect the other way, or another doubt; inactive means no such curve, though single readings can be large or run the other way.
Potency means the concentration at half of the fitted maximal effect.

The assay is described as follows: qHTS for induction of synthetic lethality in tumor cells producing 2HG: qHTS for the HT-1080-IDH1KD cell line.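 On activity, negative = toxicity: 0% = DMSO wells and -100% = cell-free medium wells.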 The note with it: HT-1080 IDH1 knockdown viability, ATP luminescence, 48 h; series mostly up to 46.1 µM; activity, negative = toxicity: at the top concentration. In short, it runs like this:
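Cytotoxicity counter-line: IDH1KD HT-1080, 48 h, CellTiter-Glo. Curves classed by r2, magnitude and activity.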
Turning to `CC1(C(=O)NS(=O)(=O)c2cccc(OC(F)F)c2)CCN1C(=O)C1CC1` (stereo not given), the “activity, negative = toxicity” value is 4.44%.
Same read-out and setting: for `Cc1cccc(C)c1NC(=O)C(c1cccc(F)c1)N1CCN(C)CC1` (stereo not given) the value was 0.538%.
Same read-out and setting: for `COC(=O)C1(C(=O)OC)C/C=C\CN(S(=O)(=O)c2ccccc2[N+](=O)[O-])CCC1` the value was 6.9%; for `Cc1onc(-c2ccccc2)c1-c1nnc(COC(=O)c2ccc(N(C)C)cc2)o1`, -11.6%.
Turning to `CCOC(=O)/C=C/C(=O)OCC(=O)NC(c1ccccc1)c1ccccc1`, the Potency was 20.6 µM (active).
Regarding `c1coc(CNc2ncnc3ccccc23)c1`, the Potency is 20.6 µM (active).
`Cc1ccc(SCC(=O)N2CCN(c3ccc(F)cc3)CC2)cc1`: the “activity, negative = toxicity” value is 17.4%.
Same read-out and setting: for `COc1cc(C=NNC(=O)c2cccnc2)ccc1OC(=O)c1ccccc1F` the value was 6.24%; for `O=C(c1ccc(CS(=O)Cc2ccccc2Cl)o1)N1CCN(c2ccccc2)CC1` (stereo not given), -1.14%.
For `C/C(=N\NC(=S)NC(C)C)c1ccc(C(C)(C)C)cc1`, the Potency was 16.4 µM (active).
Consider `CN(Cc1c(F)cccc1Cl)C(=O)COC(=O)Cn1cnc2ccccc2c1=O`, for which the “activity, negative = toxicity” value was 4.82%.
With `CC(=O)N1C[C@@H](CO)[C@@H](N(C)C(=O)c2ccco2)C[C@H]1c1ccccc1`, the “activity, negative = toxicity” value is -2.1%.
Same read-out and setting: for `CCCCc1nc2ccc(F)cc2cc1C` the value was 14%; for `COC(=O)c1ccc(CN2C(=O)C(Cc3ccccc3)ON=C2c2ncccc2C)o1` (stereo not given), 17.4%.
On the same count and under the same terms, for `O=C(Nc1ccc(Br)cn1)c1ccc([N+](=O)[O-])cc1Cl` the value was -0.286%.
Regarding `CCN1CCN(c2cc3nc(C)n(Cc4ccccc4)c(=O)c3cc2NC(=O)c2ccccc2F)CC1`, the Potency was 20.6 µM (active).
On to `O=C1C(Cl)=C(Oc2ccccc2)C(=O)c2ccccc21`, for which the Potency was 2.59 µM (active).
Consider `CCc1noc(C)c1C(=O)OCC(=O)c1ccc(NC(=O)CC(C)C)cc1`, for which the “activity, negative = toxicity” value was -12%.
On to `CN(C)CCOCCOc1ccc(Cl)c2ccccc12`, for which the Potency was 20.6 µM (active).
With `COc1cccc(-c2cnc3c(NC(C)=O)cc(-c4cc(F)ccc4OC)cn23)c1`, the Potency is 9.2 µM (active).
In the case of `O=C(COC(=O)/C=C/c1ccc(Cl)cc1)NC1CCS(=O)(=O)C1` (stereo not given), the “activity, negative = toxicity” value was -4.55%.
Same read-out and setting: next, `O=C(NCc1cccnc1)c1ccc2nc([C@@H]3O[C@H](CO)[C@H](O)[C@H](O)[C@H]3O)[nH]c2c1`: 15.5%; `O=C(Nc1ccc(N2CCOCC2)cc1)c1cccc2c(-c3ccc(F)c(F)c3)coc12`: -2.43%.
For `CC(OC(=O)c1ccc(NC(=O)CC#N)cc1)C(=O)Nc1ccc(S(=O)(=O)N2CCCC2)cc1` (stereo not given), the “activity, negative = toxicity” value is -9.1%.
On the same count and under the same terms, for `CSc1ncc(Cl)c(C(=O)Nc2cc(C)ccc2C)n1` the value was 14.2%; for `O=C(c1snnc1-c1ccccc1)N1CCOCC1`, 13.4%.
With `CC(C)n1cnc2c(Nc3cccc(Cl)c3)nc(N(CCO)CCCO)nc21`, the Potency is 14.6 µM (active).
Consider `Cc1[nH]c2ccccc2c1C(=O)CSCC(=O)O`, for which the “activity, negative = toxicity” value is 2.2%.
The same measure, in the same setting: next, `CC(C)c1ccc(CC(=O)N2CCC2(C)C(=O)NS(=O)(=O)c2ccc(C(C)(C)C)cc2)cc1` (stereo not given): 6.81%; `O=C(/C=C/c1ccc(N2CCOCC2)cc1)c1ccccc1`: -25.3%.
On to `Cc1cccc(NC(=O)c2ccc(S(=O)(=O)N(C)c3ccccc3)cc2)n1`, for which the “activity, negative = toxicity” value was -21.5%.
Same read-out and setting: for `C=CCOc1cccc(C2C(C(=O)c3ccc(C)o3)=C(O)C(=O)N2CCN2CCOCC2)c1` (stereo not given) the value was -1.37%.
Turning to `COC(=O)[C@@]12C[C@@H](CC(=O)N3CCCCC3)C(=O)N(Cc3ccc4c(c3)OCO4)C1=CCC(C)(C)C2`, the “activity, negative = toxicity” value is -23.6%.
Turning to `CCc1ccc(-n2c(SCc3cc(=O)n4cc(Br)ccc4n3)nc3[nH]ncc3c2=O)cc1`, the Potency is 18.4 µM (active).
For `Cc1ccc(-n2ncc3c2CCCC3NC(=O)c2cnccn2)cc1C` (stereo not given), the “activity, negative = toxicity” value was -13.4%.
